Test results: the supplement of paper PMC6805474

Columns and labels:
[1] = tested on: Schistosoma mansoni schistosomula (LE); test: XTT viability relative to DMSO control; higher = more viable (less active); settings: 72 h; 10 µM
Experimental: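 XTT/PMS was then added for a further 24 h (72 h total) and A450 was read. % viability = (sample - heat-killed control)/(DMSO control - heat-killed control) x 100, from duplicate wells in two independent experiments.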

[2] = tested on: Schistosoma mansoni schistosomula (NMRI); test: phenotypic severity score (0-4); higher = more antischistosomal effect, active = 2 or more; settings: 10 µM
[3] = tested on: Schistosoma mansoni schistosomula (Liberian); test: drug effect (1 - score/DMSO control score) (fraction); higher = more antischistosomal effect, active = 0.5 or more; extreme values may be limits of the assay; settings: 10 µM
How it was run: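 A plate was valid only if its 0.1% DMSO wells averaged a score of at least 2. Those wells ran beside duplicate wells in which 50 Liberian-strain Schistosoma mansoni schistosomula each, transformed mechanically from cercariae and pre-incubated at least 12 h, met 10 µM compound in Medium 199 with 5% FCS at 37 °C, 5% CO2. Scoring was visual at 10× at 24, 48 and 72 h, from 3 (normal) to 0 (dead) in quarter-point steps. Drug effect was derived from the mean test-well score against the mean DMSO-well score, with negatives set to zero.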
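Throughout, for phenotypic severity score (0-4): visual microscopic scoring of shape, motility and density changes versus 0.5% DMSO solvent controls, one point per descriptor, degeneracy or death scored 4, mean of duplicate wells.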

SMILES | XTT viability [1] [%] | phenotypic severity score ([2]; 24 h) | phenotypic severity score ([2]; 48 h) | phenotypic severity score ([2]; 72 h) | drug effect ([3]; 24 h) | drug effect ([3]; 48 h) | drug effect ([3]; 72 h)
CCN(CC)CCCN1CCN(C(=O)c2cccc(-c3noc(C(F)(F)F)n3)c2)CC1 | 97.3 | 0 (inactive) | 0 (inactive) | 1 (inactive) | 0.2 (inactive) | 0.111 (inactive) | 0.25 (inactive)
Cc1cc2nc(NC(=O)C(C)(C)C)nc(Cl)c2n1Cc1ccc(Cl)cc1 | 109 | 0 (inactive) | 0 (inactive) | 0 (inactive) | 0.136 (inactive) | 0.4 (inactive) | 0.345 (inactive)
Cc1cccc(NC(=O)c2cc(S(=O)(=O)N(C)c3ccc(F)cc3)ccc2Cl)n1 | 81 | 0 (inactive) | 0 (inactive) | 0 (inactive) | 0.05 (inactive) | 0.135 (inactive) | 0.222 (inactive)
CNc1snc(C)c1C(=O)NCCOc1ccc(OC)cc1 | 91.3 | 1 (inactive) | 0 (inactive) | 0 (inactive) | 0.0909 (inactive) | 0.15 (inactive) | 0.127 (inactive)
COC(=O)c1cccc2oc(-c3cccc(OC)c3NC(=O)c3cc(-c4ccccc4)on3)nc12 | 88.1 | 0 (inactive) | 0 (inactive) | 0 (inactive) | 0.351 (inactive) | 0.333 (inactive) | 0.312 (inactive)
Cc1cc(C)cc(COc2ccc3c(C)c(CCC(=O)O)c(=O)oc3c2C)c1 | 79.3 | 1 (inactive) | 1 (inactive) | 0 (inactive) | 0.136 (inactive) | 0.2 (inactive) | 0.127 (inactive)
CC1CS(=O)(=O)CCN1/N=C/c1ccc([N+](=O)[O-])o1 (centres undefined) | 224 | 0 (inactive) | 0 (inactive) | 0 (inactive) | 0.3 (inactive) | 0.278 (inactive) | 0.625 (active)
CCOc1ccc(-c2nc(NC(=O)CS(=O)(=O)c3ccccc3)sc2C)cc1 | 61.8 | 0 (inactive) | 0 (inactive) | 1 (inactive) | 0.1 (inactive) | 0.0811 (inactive) | 0.111 (inactive)
CCc1nc2ccc(C(=O)NCc3ccc4c(c3)OCO4)cn2c1N(C)Cc1cccs1 | 140 | 0 (inactive) | 0 (inactive) | 0 (inactive) | < 0 (inactive) | 0.1 (inactive) | 0.167 (inactive)
Cc1ccc2nc(C)c(-c3ccn(Cc4ccccc4)n3)n2c1 | 95.7 | 3 (active) | 4 (active) | 4 (active) | < 0 (inactive) | < 0 (inactive) | 0.111 (inactive)
NCC(=O)N1CCn2c(nc(-c3ccccc3)c2Nc2ccc3c(c2)OCO3)C1 | 129 | 0 (inactive) | 0 (inactive) | 2 (active) | 0.297 (inactive) | 0.444 (inactive) | 0.688 (active)
COc1ccccc1CNC(=O)c1cc(C2CC2)nc2c1cnn2C(C)C | 38.4 | 0 (inactive) | 0 (inactive) | 0 (inactive) | 0.2 (inactive) | 0.459 (inactive) | 0.667 (active)
COc1cc2ncnc(NC3CCN(Cc4ccccc4)CC3)c2cc1OC | 86.5 | 0 (inactive) | 0 (inactive) | 0 (inactive) | 0.1 (inactive) | 0.135 (inactive) | 0.0556 (inactive)
Cc1cc(NCC(C)C)c2n[nH]c(-c3ccccc3)c2n1 | 92.7 | 0 (inactive) | 0 (inactive) | 0 (inactive) | 0.105 (inactive) | 0.111 (inactive) | 0.0625 (inactive)
COc1cc(C2=NCCN2)ccc1-n1cc(-c2cccc(C3=NCCN3)c2)nn1 | 77.2 | 1 (inactive) | 0 (inactive) | 0 (inactive) | 0.243 (inactive) | 0.278 (inactive) | 0.5 (active)
O=C(Nc1c(O)cccc1-c1nc2c(C(=O)O)cccc2o1)c1cc(-c2ccccc2)on1 | 80.2 | 0 (inactive) | 0 (inactive) | 0 (inactive) | 0.05 (inactive) | 0.027 (inactive) | 0.0303 (inactive)
CCc1ccc(S(=O)(=O)Nc2cc(CN3CCN(CCC(C)C)CC3)ccc2C)cc1 | 85.8 | 1 (inactive) | 2 (active) | 4 (active) | 0.25 (inactive) | 0.444 (inactive) | 0.5 (active)
CN1CCC(c2cc(-c3ccncc3)c(-c3ccc(F)cc3)[nH]2)CC1 | 94.6 | 0 (inactive) | 0 (inactive) | 0 (inactive) | < 0 (inactive) | 0.0556 (inactive) | 0.111 (inactive)
COc1cccc(-c2nc3c(N4CCCC4)cccc3n2CC2CCCN2)n1 (centres undefined) | 158 | 4 (active) | 4 (active) | 4 (active) | 0.35 (inactive) | 0.778 (active) | 0.75 (active)
CC(C)C(C(=O)Nc1ccc(S(=O)(=O)N(C)C)cc1)c1ccc(Cl)cc1 (centres undefined) | 29.5 | 2 (active) | 4 (active) | 4 (active) | 0.955 (active) | 0.85 (active) | 1 (active)
CN1CCN(c2nccc3nc(-c4ccc(F)c(F)c4)[nH]c23)CC1 | 110 | 0 (inactive) | 0 (inactive) | 0 (inactive) | < 0 (inactive) | 0.1 (inactive) | 0.167 (inactive)

SMILES | XTT viability [1] [%] | phenotypic severity score ([2]; 24 h) | phenotypic severity score ([2]; 48 h) | phenotypic severity score ([2]; 72 h) | drug effect ([3]; 24 h) | drug effect ([3]; 48 h) | drug effect ([3]; 72 h)
Clc1cccc(CO[C@H]2CCc3ccccc3[C@@H]2n2ccnn2)c1 | 80.7 | 3 (active) | 4 (active) | 4 (active) | < 0 (inactive) | 0.1 (inactive) | 0.158 (inactive)
Cc1nnc(NC(=O)c2cn(-c3ccccc3)nc2-c2ccccc2C)o1 | 56.8 | 1 (inactive) | 1 (inactive) | 1 (inactive) | < 0 (inactive) | 0.0811 (inactive) | 0.111 (inactive)
Cc1ccc(S(=O)(=O)n2cc(-c3ccnc(N)c3)c3cc(Br)cnc32)cc1 | 4.55 | 2 (active) | 3 (active) | 3 (active) | 0.45 (inactive) | 0.568 (active) | 0.515 (active)
CC(C)(CN)c1nc(-c2ccc(Cl)c(O)c2)c(-c2ccnc(N)n2)[nH]1 | 156 | 0 (inactive) | 0 (inactive) | 0 (inactive) | 0.15 (inactive) | 0.167 (inactive) | 0.312 (inactive)
CC(C)c1ncc(-c2ccncc2)c([C@H]2CC[C@H](CNC(=O)c3cccnc3)CC2)n1 | 94 | 0 (inactive) | 0 (inactive) | 0 (inactive) | 0.05 (inactive) | 0.0811 (inactive) | 0.111 (inactive)
O=C(CCC1CCCCC1)Nc1cccc(-c2nnc(-c3ccco3)o2)c1 | 145 | 2 (active) | 4 (active) | 4 (active) | 0.182 (inactive) | 0.2 (inactive) | 0.167 (inactive)
O=C(Nc1ccc(F)c(-c2nc3cc(-c4ccccc4)cnc3[nH]2)c1)N1CCCC1 | 111 | 0 (inactive) | 4 (active) | 4 (active) | 0.676 (active) | 0.667 (active) | 0.875 (active)
CCOc1ccc2cc(-c3nn(CC4CCN(C)CC4)c4ncnc(N)c34)ccc2c1 | 44.3 | 0 (inactive) | 0 (inactive) | 0 (inactive) | 0.1 (inactive) | 0.167 (inactive) | 0.389 (inactive)
Cc1[nH]c2cc(F)cc(F)c2c(=O)c1-c1ccc(Oc2ccc(OC(F)(F)F)cc2)cc1 | 74.6 | 2 (active) | 4 (active) | 4 (active) | 0.45 (inactive) | 0.778 (active) | 0.75 (active)
Oc1c(I)cc(I)c2cccnc12 | 6.58 | 2 (active) | 1 (inactive) | 2 (active) | 0.1 (inactive) | 0.135 (inactive) | 0.333 (inactive)
O=C(c1[nH]nc2c1CCCC2)N1CCN(Cc2ccc3c(c2)OCO3)CC1 | 89.6 | 0 (inactive) | 0 (inactive) | 0 (inactive) | 0.0909 (inactive) | 0.25 (inactive) | 0.236 (inactive)
Cc1cnc(CCNC(=O)c2cc(-c3ccc(Cl)cc3)cs2)[nH]1 | 79.7 | 1 (inactive) | 1 (inactive) | 0 (inactive) | 0.136 (inactive) | 0.45 (inactive) | 0.509 (active)
CC(C(=O)N1CCCC1)N1CCN(S(=O)(=O)c2ccc(C(C)(C)C)cc2)CC1 (centres undefined) | 109 | 1 (inactive) | 0 (inactive) | 0 (inactive) | 0.05 (inactive) | 0.027 (inactive) | 0.0909 (inactive)
NCC(c1cccs1)S(=O)(=O)c1ccccc1 (centres undefined) | 45.2 | 1 (inactive) | 1 (inactive) | 2 (active) | 0.15 (inactive) | 0.05 (inactive) | 0.0556 (inactive)
Cc1nn2c(=O)c3c([nH]c2c1-c1ccc(Cl)cc1)CCCC3 | 101 | 0 (inactive) | 0 (inactive) | 0 (inactive) | 0.136 (inactive) | 0.2 (inactive) | 0.127 (inactive)
CC(C)(C)c1cnc(NC(=O)c2ccccc2O)s1 | 79.9 | 0 (inactive) | 1 (inactive) | 1 (inactive) | 1 (active) | 1 (active) | 1 (active)
O=C(NC1CC1)c1ccc(N2CCOc3ccc(Cl)cc32)s1 | 83.5 | 0 (inactive) | 0 (inactive) | 0 (inactive) | 0.35 (inactive) | 0.459 (inactive) | 0.5 (active)
CCOc1ccccc1NC(C)C(=O)Nc1cc(C(F)(F)F)ccc1N1CCOCC1 (centres undefined) | 96 | 0 (inactive) | 0 (inactive) | 0 (inactive) | 0.15 (inactive) | 0.167 (inactive) | 0.312 (inactive)
COc1ccc(-c2nn(C(C)C)c3ncnc(N)c23)cc1OC | 95.2 | 0 (inactive) | 0 (inactive) | 0 (inactive) | 0.05 (inactive) | 0.0556 (inactive) | 0.0556 (inactive)
COc1ccc(-c2cnc3ccc(N4CCCC4)nn23)cc1OC | 60.5 | 2 (active) | 4 (active) | 4 (active) | 0.784 (active) | 0.944 (active) | 1 (active)
CNC1C(OC2C(OC3C(O)C(O)C(NC(=N)N)C(O)C3NC(=N)N)OC(C)C2(O)C=O)OC(CO)C(O)C1O (centres undefined) | 93 | 0 (inactive) | 0 (inactive) | 0 (inactive) | 0.182 (inactive) | 0.1 (inactive) | 0.0727 (inactive)
